According to PubChem BioAssay (NCI):
Compounds without any hit were thinned out: in the full panel of roughly 79,000, 15% have a hit. Values without a mark were called inactive. Activity calls are given as the source filed them. Rule as the data show it: active = growth inhibition above about 70%; inactive = the rest.

test: NCI Yeast Anticancer Drug Screen. Data for the rad50 strain (AID 155);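 also: 0% = growth of vehicle-only cultures of the same strain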; conditions: S. cerevisiae rad50 strain growth inhibition; at 50.0 µM; hits give high values
Method: Growth inhibition of yeast strains with defined genetic alterations is measured as a screen for potential anti-cancer activity. Selected strains with alterations in DNA damage repair or cell cycle control were exposed to compounds and growth inhibition was measured relative to vehicle treated controls. The strain used in this assay is rad50

With `COC12C(COC(N)=O)C3=C(C(=O)C(C)=C(N4CC4)C3=O)N1CC1NC12` (stereo not given) the growth inhibition was 87.7% (active).
In the case of `COc1ccc2c(c1)CCC1C2CCC2(C)C1CCC21CCNP(=O)(N(CCCl)CCCl)O1` (stereo not given), the growth inhibition is reported as 72% (active).
For `C[N+](C)(C)CC1CCc2ccccc2C1=O` (stereo not given), the growth inhibition was 89.2% (active).
For `CCCCCCCCCSCP(=O)(OCC)OCC`, the growth inhibition was 99.5% (active).
In the case of `CCOP(=O)(OCC)Oc1c(Cl)c(Cl)c(Cl)c(Cl)c1Cl`, the growth inhibition is reported as 70.3% (active).

Going from `CN(C)Cc1c[nH]c2ccc(F)cc12` to `Fc1ccc(N=C=S)cc1`, the growth inhibition falls from -27% to -28.1%.

Going from `CCCCCCCCCCOC(=O)c1ccccc1C(=O)OCCCCCCCCCC` to `CCOP(=O)(OCC)O/N=C(/c1ccccc1)C(C)C`, the growth inhibition rises from -22% to 25.4%.

Going from `Cc1ccc(SCC(CSCCO)OCn2cnc3c2NC(N)=NC32OCCO2)cc1` (stereo not given) to `Cc1ccc(C)c(C(C)NC2=NCCO2)c1` (stereo not given), the growth inhibition falls from 6.15% to -3.95%.

Compared with `[Se]=[Mo]=[Se]`, `NCCCN1CCN(c2ccccc2)CC1` is higher in growth inhibition: -10.2% for the first, -0.45% for the second.

First: CC(C)N[C@@H]1CCC[C@H]1O
Second: C1=CC2CCC1C2
The growth inhibition of the first is lower: 4.5% for the first, 15.5% for the second.

Going from `Oc1ccccc1C=NCCN=Cc1ccccc1O.[Zn+2]` to `CC(C)(C)NCC(COc1ccc([N+](=O)[O-])cc1)OP(c1ccccc1)c1ccccc1` (stereo not given), the growth inhibition rises from -29.2% to 15.7%.

Going from `Cc1ccc(S(=O)(=O)Nc2cc(C)cc(CCN)c2C)cc1` to `O=C(COc1cccc(Cl)c1Cl)Nc1ccc[n+](Cc2ccc(S(=O)(=O)F)cc2)c1`, the growth inhibition rises from 17.1% to 20.4%.

Going from `CC(=O)Oc1cccc(C#N)c1` to `CN(C)C(=O)Oc1ccc(Cl)cc1Cl`, the growth inhibition rises from -3.1% to 9.2%.

Going from `O=C(CCC1CCCCN1)Nc1ccc2c(c1)C(=O)c1ccc(NC(=O)CCN3CCCCC3)cc1C2=O` (stereo not given) to `NC(=O)Nc1cc(NC(N)=O)cc(N(CCCl)CCCl)c1`, the growth inhibition falls from 6.2% to -7%.

Compared with `CCOP(=O)(OCC)C(C)(C)OC(=O)NC#N`, `CCC(Br)(CC)C(=O)NC(N)=O` is higher in growth inhibition: -24.2% for the first, 13.1% for the second.

Going from `O=C(O)C(O)(Cl)c1cccs1` (stereo not given) to `O=Cc1ccccc1.[C-]#[O+].[C-]#[O+].[C-]#[O+].[Cr]`, the growth inhibition rises from -0.5% to 7.35%.

First: CC(=O)O[C@H]1CC[C@@]2(C)[C@H](CC[C@@H]3[C@@H]2CC[C@]2(C)[C@@H](c4ccc(=O)oc4)C[C@H]4O[C@]342)C1
Second: CCCC(=O)OC1C(c2ccc(=O)oc2)C2(C)CCC3C(CCC4CC(OC(C)=O)CCC43C)C23OC13 (stereo not given)
The growth inhibition of the first is higher: 53% for the first, 1.55% for the second.

Compared with `COc1ccc2c(c1)C1(C)CCN(C)CC(C1)C2O` (stereo not given), `COc1cc2c(cc1O)CNCC2c1ccc(O)c(C)c1` (stereo not given) is lower in growth inhibition: 47.2% for the first, -10.8% for the second.

Going from `CC(=O)OC1CCC2(C)C(CC(=O)C3C2CCC2(C)C(OC(C)=O)CCC32)C1` (stereo not given) to `CC1(C)C(=O)N(O)C(C)(C)N1N=O`, the growth inhibition falls from 7.35% to 1.95%.

Compared with `C/C=C/C(=O)[O-].C/C=C/C(=O)[O-].N.N.N.N.[Co+3].[O-][Cl+3]([O-])([O-])[O-]`, `CC(=O)[CH-]C(C)=O.CC(=O)[CH-]C(C)=O.CC(=O)[CH-]C(C)=O.CCC(=O)O.[Zn+2].[Zn]` is lower in growth inhibition: 0.2% for the first, -20.9% for the second.

Compared with `[CH3][Sn]1([CH3])[O]CC(COc2cc(Cl)c(Cl)cc2Cl)[O]1` (stereo not given), `COc1ccccc1NC1=NCCS1` is higher in growth inhibition: -22.4% for the first, 20.9% for the second.

First: CC(C)CCC1C(=O)NC(=O)NC1=O
Second: [Cl][Pt]([Cl])[Cl].[NH-]C1CN2CCC1CC2 (stereo not given)
The growth inhibition of the first is lower: -0.2% for the first, 19.9% for the second.

`C1CCC2[N-]CCCC2C1.C1CCC2[N-]CCCC2C1.[Cl][Pt+2][Cl]` (stereo not given) showed a growth inhibition of 42.2%.
